# In publication PMC7862700, “An all-to-all approach to the identification of sequence-specific readers for epigenetic DNA modifications on cytosine”:
# What was measured:
# Test in all cases: DAPPL (digital affinity profiling via proximity ligation, sequencing); 10 mM Tris-HCl pH 7.5, 50 mM NaCl, 1 mM DTT, 4% glycerol, room temperature, 30 min; GST-TFs on glutathione beads, 16-mer random dsDNA library, 0.1% formaldehyde crosslink after washing; high values mean tight binding
# FEV = molecular target: T1, FEV (Homo sapiens, UniProt Q99581 1-238); details: protein: recombinant; tags: N-terminal GST; dsDNA, one strand shown
# T1 sequence: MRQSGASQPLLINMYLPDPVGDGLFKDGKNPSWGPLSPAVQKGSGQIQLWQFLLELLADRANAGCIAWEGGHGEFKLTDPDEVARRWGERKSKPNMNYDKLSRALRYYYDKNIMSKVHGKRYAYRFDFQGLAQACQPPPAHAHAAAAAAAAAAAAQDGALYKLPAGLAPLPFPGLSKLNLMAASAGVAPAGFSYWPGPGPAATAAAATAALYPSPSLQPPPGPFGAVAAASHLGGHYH
# Summary of the method: (§1)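 Yeast served to express human transcription factors as GST fusions, which were then captured on glutathione beads and labelled with DNA barcodes. Pooled with a tag-only sample, they were incubated with 200 nmole of a 16-mer random double-stranded DNA library for 30 min at room temperature in Tris/NaCl/DTT/glycerol buffer, washed, crosslinked with 0.1% formaldehyde, ligated by proximity, amplified by PCR and sequenced. Dividing each hexamer's read frequency for a factor by its frequency for the tag-only sample gives the binding signal.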
# ETV5 = ETV5 (Homo sapiens, UniProt P41161 1-510); details: protein: recombinant; tags: N-terminal GST; dsDNA, one strand shown
# Summary of the method: as §1
# HSF1 = HSF1 (Homo sapiens, UniProt Q00613 1-529); details: protein: recombinant; tags: N-terminal GST; chain copies: 3; dsDNA, one strand shown
# Summary of the method: as §1
# SPIC = molecular target: T2, SPIC (Homo sapiens, UniProt Q8N5J4 1-248); details: protein: recombinant; tags: N-terminal GST; dsDNA, one strand shown
# T2 sequence: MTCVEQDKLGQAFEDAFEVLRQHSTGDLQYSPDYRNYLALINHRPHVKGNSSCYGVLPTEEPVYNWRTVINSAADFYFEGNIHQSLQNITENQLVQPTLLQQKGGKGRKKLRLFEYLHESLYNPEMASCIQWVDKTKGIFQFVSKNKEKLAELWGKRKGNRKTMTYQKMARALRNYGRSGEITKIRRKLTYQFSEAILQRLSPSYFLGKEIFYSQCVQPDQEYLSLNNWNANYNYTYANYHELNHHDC
# Summary of the method: as §1
# ELF4 = ELF4 (Homo sapiens, UniProt Q99607 1-663); details: protein: recombinant; tags: N-terminal GST; dsDNA, one strand shown
# Summary of the method: as §1
# ELK4 = molecular target: T3, ELK4 (Homo sapiens, UniProt P28324-2 1-405); details: protein: recombinant; tags: N-terminal GST; dsDNA, one strand shown
# T3 sequence: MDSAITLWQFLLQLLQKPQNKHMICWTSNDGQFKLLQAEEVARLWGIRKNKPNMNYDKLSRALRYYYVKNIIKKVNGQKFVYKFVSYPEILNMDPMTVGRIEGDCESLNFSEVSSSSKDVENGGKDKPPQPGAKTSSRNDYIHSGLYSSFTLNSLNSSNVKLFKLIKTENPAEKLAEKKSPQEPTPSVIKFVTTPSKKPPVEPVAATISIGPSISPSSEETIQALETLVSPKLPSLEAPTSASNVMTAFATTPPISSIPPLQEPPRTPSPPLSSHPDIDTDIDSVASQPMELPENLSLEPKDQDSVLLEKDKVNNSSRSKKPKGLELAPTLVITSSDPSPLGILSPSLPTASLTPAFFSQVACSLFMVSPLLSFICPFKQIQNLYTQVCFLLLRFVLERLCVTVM
# Summary of the method: as §1
# ETV2 = molecular target: T4, ETV2 (Homo sapiens, UniProt O00321 1-342); details: protein: recombinant; tags: N-terminal GST; dsDNA, one strand shown
# T4 sequence: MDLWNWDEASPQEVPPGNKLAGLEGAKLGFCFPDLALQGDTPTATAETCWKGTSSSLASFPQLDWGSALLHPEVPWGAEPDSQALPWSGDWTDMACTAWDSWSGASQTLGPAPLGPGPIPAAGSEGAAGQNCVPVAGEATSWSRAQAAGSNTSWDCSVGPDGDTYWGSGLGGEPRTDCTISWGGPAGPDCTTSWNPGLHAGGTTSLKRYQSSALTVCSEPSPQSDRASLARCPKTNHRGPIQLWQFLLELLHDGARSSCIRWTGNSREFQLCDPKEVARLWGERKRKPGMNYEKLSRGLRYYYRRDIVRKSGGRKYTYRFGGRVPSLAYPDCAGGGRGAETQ
# Summary of the method: as §1
# ELF3 = molecular target: T5, ELF3 (Homo sapiens, UniProt P78545 1-371); details: protein: recombinant; tags: N-terminal GST; dsDNA, one strand shown
# T5 sequence: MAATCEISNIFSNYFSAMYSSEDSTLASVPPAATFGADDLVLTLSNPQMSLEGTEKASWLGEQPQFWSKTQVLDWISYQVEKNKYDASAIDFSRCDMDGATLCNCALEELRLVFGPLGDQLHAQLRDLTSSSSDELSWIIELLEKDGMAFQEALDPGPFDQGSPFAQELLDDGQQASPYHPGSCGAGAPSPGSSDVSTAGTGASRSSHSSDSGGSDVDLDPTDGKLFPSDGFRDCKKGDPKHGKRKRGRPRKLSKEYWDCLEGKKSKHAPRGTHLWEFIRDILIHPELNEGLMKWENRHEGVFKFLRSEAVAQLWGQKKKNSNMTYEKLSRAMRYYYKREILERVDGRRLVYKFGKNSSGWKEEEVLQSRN
# Summary of the method: as §1
# CRX = CRX (Homo sapiens, UniProt O43186 1-299); details: protein: recombinant; tags: N-terminal GST; dsDNA, one strand shown
# Summary of the method: as §1
# ETV1 = ETV1 (Homo sapiens, UniProt P50549 1-477); details: protein: recombinant; tags: N-terminal GST; dsDNA, one strand shown
# Summary of the method: as §1
# ERF = molecular target: T6, ERF (Homo sapiens, UniProt P50548 1-548); details: protein: recombinant; tags: N-terminal GST; dsDNA, one strand shown
# T6 sequence: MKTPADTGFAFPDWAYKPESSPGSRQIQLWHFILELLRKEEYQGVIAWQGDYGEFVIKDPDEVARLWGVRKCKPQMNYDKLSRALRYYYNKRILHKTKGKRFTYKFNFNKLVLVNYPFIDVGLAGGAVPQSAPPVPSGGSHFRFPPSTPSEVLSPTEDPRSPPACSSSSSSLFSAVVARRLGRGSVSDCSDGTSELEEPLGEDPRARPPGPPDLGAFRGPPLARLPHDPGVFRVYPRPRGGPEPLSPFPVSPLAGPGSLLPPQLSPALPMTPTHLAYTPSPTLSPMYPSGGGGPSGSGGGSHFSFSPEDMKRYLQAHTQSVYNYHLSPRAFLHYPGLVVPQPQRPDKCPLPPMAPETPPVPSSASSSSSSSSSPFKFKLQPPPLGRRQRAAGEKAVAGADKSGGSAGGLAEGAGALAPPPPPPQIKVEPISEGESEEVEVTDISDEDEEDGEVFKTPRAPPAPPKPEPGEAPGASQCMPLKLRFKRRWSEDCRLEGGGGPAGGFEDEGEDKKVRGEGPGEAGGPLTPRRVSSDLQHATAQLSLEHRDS
# Summary of the method: as §1
# ETV3L = molecular target: T7, ETV3L (Homo sapiens, UniProt Q6ZN32 1-361); details: protein: recombinant; tags: N-terminal GST; dsDNA, one strand shown
# T7 sequence: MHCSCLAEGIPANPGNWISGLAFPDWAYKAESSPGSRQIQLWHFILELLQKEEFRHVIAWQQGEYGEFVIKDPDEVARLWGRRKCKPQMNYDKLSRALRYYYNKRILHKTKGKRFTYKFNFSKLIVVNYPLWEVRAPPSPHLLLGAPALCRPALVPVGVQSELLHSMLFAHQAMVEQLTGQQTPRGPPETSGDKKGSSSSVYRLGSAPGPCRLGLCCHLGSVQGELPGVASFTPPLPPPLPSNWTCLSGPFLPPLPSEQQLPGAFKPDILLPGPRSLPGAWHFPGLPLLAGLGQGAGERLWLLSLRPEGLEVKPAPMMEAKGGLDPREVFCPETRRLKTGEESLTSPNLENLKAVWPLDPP
# Summary of the method: as §1
# ETS2 = molecular target: T8, ETS2 (Homo sapiens, UniProt P15036 1-469); details: protein: recombinant; tags: N-terminal GST; dsDNA, one strand shown
# T8 sequence: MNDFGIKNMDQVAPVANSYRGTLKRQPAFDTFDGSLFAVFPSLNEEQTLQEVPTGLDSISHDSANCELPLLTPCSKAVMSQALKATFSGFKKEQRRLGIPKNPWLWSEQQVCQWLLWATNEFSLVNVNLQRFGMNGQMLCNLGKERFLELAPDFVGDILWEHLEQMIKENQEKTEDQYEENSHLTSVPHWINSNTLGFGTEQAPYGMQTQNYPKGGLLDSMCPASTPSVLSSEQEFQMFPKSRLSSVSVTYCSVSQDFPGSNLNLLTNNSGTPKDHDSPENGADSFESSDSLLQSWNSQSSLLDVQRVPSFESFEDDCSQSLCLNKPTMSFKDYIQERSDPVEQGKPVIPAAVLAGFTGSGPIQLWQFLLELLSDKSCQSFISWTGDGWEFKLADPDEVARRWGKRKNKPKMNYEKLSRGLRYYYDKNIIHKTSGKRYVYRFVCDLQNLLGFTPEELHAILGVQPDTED
# Summary of the method: as §1
# SPDEF = molecular target: T9, SPDEF (Homo sapiens, UniProt O95238 1-335); details: protein: recombinant; tags: N-terminal GST; dsDNA, one strand shown
# T9 sequence: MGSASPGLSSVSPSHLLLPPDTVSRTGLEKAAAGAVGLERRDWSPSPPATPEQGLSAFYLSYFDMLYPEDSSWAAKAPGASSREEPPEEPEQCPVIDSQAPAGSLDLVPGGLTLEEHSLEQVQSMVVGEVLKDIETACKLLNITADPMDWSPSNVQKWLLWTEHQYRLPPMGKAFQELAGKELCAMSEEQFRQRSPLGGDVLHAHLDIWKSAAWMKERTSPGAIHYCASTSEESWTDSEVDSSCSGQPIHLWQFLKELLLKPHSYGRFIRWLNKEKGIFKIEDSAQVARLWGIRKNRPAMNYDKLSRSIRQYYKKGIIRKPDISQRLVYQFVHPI
# Summary of the method: as §1
# ETV7 = molecular target: T10, ETV7 (Homo sapiens, UniProt Q9Y603 1-341); details: protein: recombinant; tags: N-terminal GST; dsDNA, one strand shown
# T10 sequence: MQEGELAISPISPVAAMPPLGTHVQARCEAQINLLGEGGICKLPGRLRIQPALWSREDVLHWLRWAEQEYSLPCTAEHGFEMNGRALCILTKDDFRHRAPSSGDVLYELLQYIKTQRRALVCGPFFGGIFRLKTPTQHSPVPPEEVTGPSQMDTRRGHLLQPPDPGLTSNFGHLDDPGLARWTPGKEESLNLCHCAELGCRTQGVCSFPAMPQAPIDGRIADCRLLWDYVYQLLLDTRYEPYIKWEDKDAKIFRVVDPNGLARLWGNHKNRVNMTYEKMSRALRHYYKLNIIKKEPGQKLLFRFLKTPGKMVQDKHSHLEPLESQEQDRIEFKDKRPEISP
# Summary of the method: as §1
# ELF5 = molecular target: T11, ELF5 (Homo sapiens, UniProt Q9UKW6-2 1-255); details: protein: recombinant; tags: N-terminal GST; dsDNA, one strand shown
# T11 sequence: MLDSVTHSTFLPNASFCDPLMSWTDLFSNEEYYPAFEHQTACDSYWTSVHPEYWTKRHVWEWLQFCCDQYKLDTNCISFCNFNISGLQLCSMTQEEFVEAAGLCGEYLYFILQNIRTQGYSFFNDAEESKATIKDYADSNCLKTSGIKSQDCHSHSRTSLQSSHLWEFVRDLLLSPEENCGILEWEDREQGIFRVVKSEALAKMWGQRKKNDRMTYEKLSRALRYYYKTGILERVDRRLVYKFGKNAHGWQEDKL
# Summary of the method: as §1
# ETV3 = molecular target: T12, ETV3 (Homo sapiens, UniProt P41162-2 1-143); details: protein: recombinant; tags: N-terminal GST; dsDNA, one strand shown
# T12 sequence: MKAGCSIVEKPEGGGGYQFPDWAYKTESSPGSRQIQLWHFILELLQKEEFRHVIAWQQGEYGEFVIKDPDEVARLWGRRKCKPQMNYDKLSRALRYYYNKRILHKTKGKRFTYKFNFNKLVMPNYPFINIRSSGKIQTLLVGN
# Summary of the method: as §1
# ETV6 = ETV6 (Homo sapiens, UniProt P41212 1-452); details: protein: recombinant; tags: N-terminal GST; dsDNA, one strand shown
# Summary of the method: as §1
# Chain of ETV1 (P50549 whole entry): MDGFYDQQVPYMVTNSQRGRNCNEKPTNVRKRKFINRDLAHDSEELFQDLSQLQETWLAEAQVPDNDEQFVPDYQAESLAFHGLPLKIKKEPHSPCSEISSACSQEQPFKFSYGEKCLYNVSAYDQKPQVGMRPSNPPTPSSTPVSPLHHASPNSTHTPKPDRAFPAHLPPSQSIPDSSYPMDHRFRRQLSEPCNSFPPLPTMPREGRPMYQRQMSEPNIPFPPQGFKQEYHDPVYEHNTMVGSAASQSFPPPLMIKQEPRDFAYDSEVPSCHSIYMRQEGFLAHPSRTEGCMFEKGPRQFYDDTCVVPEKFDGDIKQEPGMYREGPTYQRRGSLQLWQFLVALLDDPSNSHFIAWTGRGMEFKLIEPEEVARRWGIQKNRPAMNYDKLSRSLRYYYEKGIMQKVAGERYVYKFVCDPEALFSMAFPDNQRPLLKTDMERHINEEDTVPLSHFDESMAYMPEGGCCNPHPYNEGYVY
# Chain of HSF1 (Q00613 whole entry): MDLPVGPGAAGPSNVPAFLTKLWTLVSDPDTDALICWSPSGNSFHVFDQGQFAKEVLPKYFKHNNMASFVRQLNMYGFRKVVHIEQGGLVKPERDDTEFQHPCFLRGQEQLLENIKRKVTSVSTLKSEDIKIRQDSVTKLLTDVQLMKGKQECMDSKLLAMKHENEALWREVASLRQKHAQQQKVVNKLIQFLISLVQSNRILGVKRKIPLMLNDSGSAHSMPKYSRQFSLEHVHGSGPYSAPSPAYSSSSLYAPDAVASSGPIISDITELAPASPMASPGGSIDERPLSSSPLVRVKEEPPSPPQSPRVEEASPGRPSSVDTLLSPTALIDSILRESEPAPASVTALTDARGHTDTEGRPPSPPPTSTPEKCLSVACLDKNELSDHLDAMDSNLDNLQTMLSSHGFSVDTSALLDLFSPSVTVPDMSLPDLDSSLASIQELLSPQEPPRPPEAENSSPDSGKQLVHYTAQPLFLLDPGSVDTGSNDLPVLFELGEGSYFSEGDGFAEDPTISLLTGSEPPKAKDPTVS
# Chain of ETV6 (P41212 whole entry): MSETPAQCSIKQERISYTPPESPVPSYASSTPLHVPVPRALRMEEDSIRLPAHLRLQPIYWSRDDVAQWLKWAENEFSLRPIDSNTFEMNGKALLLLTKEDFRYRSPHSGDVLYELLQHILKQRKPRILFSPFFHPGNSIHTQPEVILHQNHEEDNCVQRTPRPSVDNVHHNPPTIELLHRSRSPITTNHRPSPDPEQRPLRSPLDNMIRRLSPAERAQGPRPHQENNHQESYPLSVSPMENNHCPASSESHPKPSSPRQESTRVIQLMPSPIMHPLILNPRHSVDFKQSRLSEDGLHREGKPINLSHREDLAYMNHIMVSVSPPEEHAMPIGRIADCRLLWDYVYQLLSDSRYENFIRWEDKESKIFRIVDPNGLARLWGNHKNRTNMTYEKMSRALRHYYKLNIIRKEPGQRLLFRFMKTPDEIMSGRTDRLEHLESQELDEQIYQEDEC
# Chain of ETV5 (P41161 whole entry): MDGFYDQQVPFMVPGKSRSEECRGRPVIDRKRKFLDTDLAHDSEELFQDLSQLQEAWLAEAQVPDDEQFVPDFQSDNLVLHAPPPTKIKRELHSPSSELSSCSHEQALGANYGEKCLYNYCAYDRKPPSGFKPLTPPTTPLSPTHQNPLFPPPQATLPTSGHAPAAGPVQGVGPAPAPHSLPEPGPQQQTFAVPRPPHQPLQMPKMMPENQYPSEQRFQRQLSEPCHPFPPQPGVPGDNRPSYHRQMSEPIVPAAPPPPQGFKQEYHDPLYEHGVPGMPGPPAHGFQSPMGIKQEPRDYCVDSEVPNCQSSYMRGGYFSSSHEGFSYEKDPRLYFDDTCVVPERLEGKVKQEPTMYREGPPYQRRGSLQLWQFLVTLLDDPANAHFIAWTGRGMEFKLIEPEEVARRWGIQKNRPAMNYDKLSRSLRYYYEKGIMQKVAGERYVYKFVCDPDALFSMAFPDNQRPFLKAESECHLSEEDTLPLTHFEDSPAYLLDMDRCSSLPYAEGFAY
# Chain of CRX (O43186 whole entry): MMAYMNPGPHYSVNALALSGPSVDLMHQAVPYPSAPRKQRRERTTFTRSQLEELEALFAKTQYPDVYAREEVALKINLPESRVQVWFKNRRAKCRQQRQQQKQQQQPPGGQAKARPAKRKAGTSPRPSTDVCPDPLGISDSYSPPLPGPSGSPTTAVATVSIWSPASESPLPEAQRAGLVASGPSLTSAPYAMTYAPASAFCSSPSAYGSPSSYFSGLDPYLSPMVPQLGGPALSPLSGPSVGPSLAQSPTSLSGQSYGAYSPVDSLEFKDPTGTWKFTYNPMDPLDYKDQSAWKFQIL
# Chain of ELF4 (Q99607 whole entry): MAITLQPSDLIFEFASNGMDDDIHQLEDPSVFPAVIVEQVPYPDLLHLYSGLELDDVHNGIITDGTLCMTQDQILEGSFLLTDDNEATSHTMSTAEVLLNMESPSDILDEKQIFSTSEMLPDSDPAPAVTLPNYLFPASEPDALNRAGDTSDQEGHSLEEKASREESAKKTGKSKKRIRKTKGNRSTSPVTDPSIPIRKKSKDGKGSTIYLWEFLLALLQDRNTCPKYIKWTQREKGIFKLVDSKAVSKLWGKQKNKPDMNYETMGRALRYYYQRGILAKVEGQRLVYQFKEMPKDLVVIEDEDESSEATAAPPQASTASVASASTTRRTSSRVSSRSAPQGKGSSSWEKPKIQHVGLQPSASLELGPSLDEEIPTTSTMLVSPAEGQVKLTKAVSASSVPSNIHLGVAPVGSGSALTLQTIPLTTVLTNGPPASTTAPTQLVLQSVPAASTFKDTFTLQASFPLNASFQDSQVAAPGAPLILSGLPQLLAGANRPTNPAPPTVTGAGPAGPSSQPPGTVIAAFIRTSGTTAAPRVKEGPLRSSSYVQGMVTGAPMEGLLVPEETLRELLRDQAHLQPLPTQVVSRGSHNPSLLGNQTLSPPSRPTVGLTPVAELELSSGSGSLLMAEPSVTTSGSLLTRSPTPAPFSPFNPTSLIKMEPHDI
sequence,measurement,setting,value
TGAACT,binding signal,FEV,"1.28 fold enrichment (6-mer frequency, TF over GST control)"
same,binding signal,ETV5,"1.19 fold enrichment (6-mer frequency, TF over GST control)"
same,binding signal,HSF1,"1.19 fold enrichment (6-mer frequency, TF over GST control)"
same,binding signal,SPIC,"1.34 fold enrichment (6-mer frequency, TF over GST control)"
same,binding signal,ELF4,"1.23 fold enrichment (6-mer frequency, TF over GST control)"
same,binding signal,ELK4,"1.22 fold enrichment (6-mer frequency, TF over GST control)"
same,binding signal,ETV2,"1.2 fold enrichment (6-mer frequency, TF over GST control)"
same,binding signal,ELF3,"1.11 fold enrichment (6-mer frequency, TF over GST control)"
same,binding signal,CRX,"1.12 fold enrichment (6-mer frequency, TF over GST control)"
same,binding signal,ETV1,"1.24 fold enrichment (6-mer frequency, TF over GST control)"
same,binding signal,ERF,"1.31 fold enrichment (6-mer frequency, TF over GST control)"
same,binding signal,ETV3L,"1.23 fold enrichment (6-mer frequency, TF over GST control)"
same,binding signal,ETS2,"1.23 fold enrichment (6-mer frequency, TF over GST control)"
same,binding signal,SPDEF,"1.16 fold enrichment (6-mer frequency, TF over GST control)"
same,binding signal,ETV7,"1.21 fold enrichment (6-mer frequency, TF over GST control)"
same,binding signal,ELF5,"1.23 fold enrichment (6-mer frequency, TF over GST control)"
same,binding signal,ETV3,"1.24 fold enrichment (6-mer frequency, TF over GST control)"
same,binding signal,ETV6,"1.22 fold enrichment (6-mer frequency, TF over GST control)"
